Screening results as filed in PubChem.
YB-1 expr inh = YB-1 expression inhibition; U2OS, qRT-PCR YB-1 vs CDIP delta delta Cp, 16 h; stronger effect = higher value; zero = DMSO, each unit about twofold; delta delta Cp (YB-1 minus CDIP) (no concentration beside the values); 0.37% of 30,000 active; AID 434959;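 active = delta delta Cp rounded down to an integer at or above 3, about 3 SD of DMSO wells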;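 also: higher means less YB-1 transcript or more CDIP transcript relative to DMSO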
ROS inducer = raises reactive oxygen species in U2OS cancer cells; 2% of 46,000 active; ROS induction (% of piperlongumine), % at 10 µM; AID 624156; U2OS ROS induction, H2DCF-DA fluorescence; in the data active = ROS induction above about 79%, passing the limit was not always enough; inconclusive = no clear call, values can overlap the other calls
Of the large screens only hits and unclear results are named; the others gave an inactive call. An excerpt weighted towards active compounds, which were near 2.1% of everything screened.

Cc1noc(C)c1NC(=O)Nc1ccc2c(c1)CC(=O)N([C@@H](C)CO)C[C@H](C)[C@H](CN(C)S(=O)(=O)c1cccs1)O2	none
O=C(CC(NS(=O)(=O)c1ccc(Br)cc1)c1ccco1)NC1CC1 (stereo unspecified)	none (no result: YB-1 expr inh)
COc1ccc(N2C(=O)C3CC=CCC3C2=O)cc1 (stereo unspecified)	none (no result: YB-1 expr inh)
CC/C=C\C=C1\C(=O)C=CC1CCCCCCCC(=O)O (stereo unspecified)	ROS inducer 87
Cc1cccc(-c2noc(CN(C(=O)c3ccc([N+](=O)[O-])c(C)c3)C(C)C)n2)c1	none (no result: YB-1 expr inh)
Cc1ccc(S(=O)(=O)N(C)C[C@@H]2Oc3ccc(NS(=O)(=O)c4ccc(Cl)cc4)cc3CC(=O)N([C@@H](C)CO)C[C@@H]2C)cc1	none
CCN1/C(=C\C(=S)Nc2ccccc2)Sc2ccccc21	none
CCCCn1c(SCC(=O)NCc2ccccc2)nc2c(sc3ccccc32)c1=O	none (no result: YB-1 expr inh)
CCOC(=O)c1oc2cc(O)c(CC)cc2c(=O)c1-c1ccc2c(c1)OCCO2	none (no result: YB-1 expr inh)
C=CCN1C(=O)[C@@]2(O[C@@H](CCn3cc(CCO)nn3)[C@H]([Si](C)(C)c3ccc(OC)cc3)[C@H]2C)c2cc(N3C(=O)c4cccc5cccc3c45)ccc21	ROS inducer 90
O=C(/C=C/c1ccccc1)Nc1ncnc2sc3c(c12)CCC3	none (no result: YB-1 expr inh)
CCOC(=O)c1cc(-c2ccccc2)sc1NC(=O)CCN1CCN(CC)CC1	none (no result: YB-1 expr inh)
Cc1ccc2nc3ccc(N4CCC(Cc5ccccc5)CC4)nn3c(=O)c2c1	none (no result: YB-1 expr inh)
COc1ccc(/C=C2\OC(=S)N(C)C2=O)cc1	none (no result: YB-1 expr inh)
COc1ccc(-c2c(C)nn3c(N)c(-c4ccccc4)cnc23)cc1	ROS inducer 120 (no result: YB-1 expr inh)
C(=Nc1ccc(N2CCOCC2)cc1)c1ccc(Sc2nc3ccccc3[nH]2)o1	none (no result: YB-1 expr inh)
O=C(O)c1cnn2c(C(F)(F)F)cc(-c3ccco3)nc12	none (no result: YB-1 expr inh)
Cc1cc(-n2nc3ccccc3n2)c2oc(SCc3nnc(-c4ccccc4)o3)nc2c1	none (no result: YB-1 expr inh)
O=S(=O)(C1=CC23CCCC2(C=C(S(=O)(=O)c2ccc(Cl)cc2)C3)C1)c1ccc(Cl)cc1 (stereo unspecified)	ROS inducer 81
CCOc1ccccc1NC(=O)c1ccco1	none (no result: YB-1 expr inh)
CC(C)NC(=O)Nc1ccc2c(c1)CC(=O)N([C@@H](C)CO)C[C@H](C)[C@H](CN(C)C(=O)Nc1ccccc1)O2	ROS inducer 79.2
COc1cccc(NC(=O)c2ccc(-c3cccc(Cl)c3C)o2)c1	none (no result: YB-1 expr inh)
COc1cc(CO)ccc1OCC(=O)Nc1ccccc1F	none (no result: YB-1 expr inh)
CC(C)NC(=O)Nc1ccc2c(c1)CC(=O)N([C@H](C)CO)C[C@H](C)[C@H](CN(C)Cc1ccncc1)O2	ROS inducer 112.9
CC(=O)c1cccc(NC(=O)CSc2nc(N3CCCCC3)nc(N3CCCCC3)n2)c1	none (no result: YB-1 expr inh)
CCC(NC(=O)Nc1ccccc1C(=O)OC)(C(F)(F)F)C(F)(F)F	none (no result: YB-1 expr inh)
Cc1ccc(-n2c(=O)c3c(C)c(C(=O)N(C)C)sc3n(Cc3ccc(F)cc3Cl)c2=O)cc1C	none (no result: YB-1 expr inh)
Cc1ccc(C2=NNC(=O)CC2)cc1	none (no result: YB-1 expr inh)
C[C@@H]1CN([C@@H](C)CO)C(=O)CCCn2nncc2CO[C@@H]1CN(C)C(=O)Nc1ccc(C(C)(C)C)cc1	ROS inducer 114
C[C@H](CO)N1C[C@H](C)[C@H](CN(C)CC2CCCCC2)Oc2c(NC(=O)Nc3ccccc3)cccc2C1=O	YB-1 expr inh 3.1
CCOc1ccc(S(=O)(=O)Nc2cccc(-c3cn4cccc(C)c4n3)c2)cc1	none (no result: YB-1 expr inh)
COc1cc(O)cc2c1C(=O)OC(C)C2 (stereo unspecified)	none
C=CCN1C(=O)[C@]2(O[C@H](CCn3cc(CCO)nn3)[C@@H]([Si](C)(C)c3ccc(OC)cc3)[C@@H]2C)c2cc(N3C(=O)c4cccc5cccc3c45)ccc21	ROS inducer 97
CCOC(=O)c1ccc(N2C(=O)C(Oc3ccccc3)C2c2ccc(OCC)cc2)cc1 (stereo unspecified)	none (no result: YB-1 expr inh)
C[C@@H]1CN([C@@H](C)CO)C(=O)c2cccc(NC(=O)Nc3ccc(F)cc3)c2O[C@H]1CN(C)Cc1ccc2c(c1)OCO2	ROS inducer 115
COc1cc2oc(-c3ccccc3)cc(=O)c2c(O)c1OC	none
Cc1cc(N(CC(=O)NC2CCCCCC2)S(C)(=O)=O)ccc1Br	none (no result: YB-1 expr inh)
COCCN(C(=O)Nc1ccc(Cl)c(Cl)c1)C1CCN(C(C)C)CC1	none (no result: YB-1 expr inh)
C[C@@H]1CN([C@H](C)CO)C(=O)c2cccc(NC(=O)Nc3ccc(F)cc3)c2O[C@@H]1CN(C)Cc1ccc2c(c1)OCO2	none
CCOc1ccc(OCCSc2nc3ccccc3n2Cc2ccccc2)cc1	none (no result: YB-1 expr inh)
C=C1C(=O)O[C@H]2[C@H]1[C@H](O)CC(=C)[C@@H]1CC(=O)C(C)[C@H]21 (stereo partly specified)	ROS inducer inconclusive
C[C@@H]1CN([C@@H](C)CO)C(=O)Cc2cc(NS(=O)(=O)c3cn(C)cn3)ccc2O[C@@H]1CN(C)S(C)(=O)=O	ROS inducer 108.9
C[C@H]1CN([C@@H](C)CO)C(=O)c2cc(NC(=O)Nc3ccc4c(c3)OCO4)ccc2O[C@H]1CN(C)Cc1ccc(C(F)(F)F)cc1	none
C[C@@H]1CCCCO[C@@H](CN(C)C(=O)C2CCCCC2)[C@@H](C)CN([C@H](C)CO)C(=O)c2cc(NC(=O)Nc3cccc4ccccc34)ccc2O1	ROS inducer 102.0
C[C@H](CO)N1C[C@H](C)[C@@H](CN(C)C(=O)Nc2ccc(C(C)(C)C)cc2)OCc2cnnn2CCCC1=O	none
COc1ccc(NC(=O)N(C)C[C@@H]2Oc3ccc(NC(=O)NC(C)C)cc3CC(=O)N([C@@H](C)CO)C[C@@H]2C)cc1	none
Cc1ccc(C(=O)Nc2ccc(-c3cn4c(n3)SCC4)cc2)cc1C	none (no result: YB-1 expr inh)
COc1ccc(S(=O)(=O)N2CCC(C)CC2)cc1	none (no result: YB-1 expr inh)
C[C@@H]1CN([C@H](C)CO)C(=O)c2cc(NC(=O)Nc3ccc4c(c3)OCO4)ccc2O[C@H]1CN(C)Cc1ccc(C(F)(F)F)cc1	ROS inducer 119
CSc1ccccc1NC(=O)c1cnn2c(C(F)(F)F)cc(-c3ccco3)nc12	ROS inducer 171
COc1ccc(CN(C)C[C@@H]2OCCCC[C@@H](C)Oc3ccc(NS(=O)(=O)c4ccc(C)cc4)cc3C(=O)N([C@H](C)CO)C[C@@H]2C)cc1	ROS inducer 127.8
COC(=O)c1c(C)oc2ccc(OCc3ccc(Br)cc3)cc12	none (no result: YB-1 expr inh)
CS(=O)(=O)N1CCN(c2cccc(Cl)c2)CC1	none (no result: YB-1 expr inh)
Cn1c2c(c(=O)n(C)c1=O)CN(C1CCCC1)CN2	YB-1 expr inh 4
CC1(C)O[C@@H]2[C@H](O1)[C@@H](CO)O[C@H]2n1cnc2c(N)ncnc21	ROS inducer 85
Cc1ccc(-c2nc(S(=O)(=O)c3ccc(F)cc3)c(NCc3ccco3)o2)cc1	none (no result: YB-1 expr inh)
O=C1CCC(c2ccccc2)c2cc(Oc3c(F)c(N4CCOCC4)nc(F)c3Cl)ccc21 (stereo unspecified)	none (no result: YB-1 expr inh)
C[C@H]1CN([C@@H](C)CO)C(=O)c2cc(NC(=O)C3CCCCC3)ccc2O[C@@H]1CN(C)C(=O)Nc1cccc2ccccc12	none
COc1ccc(NC(=O)Nc2cccc3c2O[C@H](CN(C)Cc2ccccc2)[C@@H](C)CN([C@@H](C)CO)C3=O)cc1	YB-1 expr inh 3.6
CCOC(=O)c1c(CSc2nc(C)ccc2C#N)oc2ccc(OC(C)=O)cc12	ROS inducer 154
COc1ccc(OC)c(N(C)S(=O)(=O)c2cc(Br)cnc2N)c1	none (no result: YB-1 expr inh)
CN(CC(=O)N1CCN(c2ccccc2)CC1)S(=O)(=O)c1ccccc1	none (no result: YB-1 expr inh)
